# Measured values: ChEMBL document CHEMBL1201862, “PubChem BioAssay data set” (2004)
# Hit rate of the full screen: of about 340,000 compounds, about 12,000 (3.5%) were called active. Not shown: some 18% with an inconclusive outcome. No cut-off for these calls is given here. The sample as a whole holds a higher share of actives than the screen did.
# Experiment: qHTS Assay for Inhibitors of Hepatitis C Virus (HCV).
# Format: functional
# Details: read-out: Potency
row,Structure (SMILES),AC50
1,[N-]=[N+]=NC[C@H](Cc1ccccc1)N1CC[C@@H](OCc2ccccc2)CCC1=O,100 µM (active)
2,CO[C@H]1/C=C\O[C@@]2(C)Oc3c(C)c(O)c4c(O)c(c5c(c4c3C2=O)=NC2(CCN(CC(C)C)CC2)N=5)NC(=O)/C(C)=C\C=C/[C@H](C)[C@H](O)[C@@H](C)[C@@H](O)[C@@H](C)[C@H](OC(C)=O)[C@@H]1C,158 µM (active)
3,COc1ccc([C@@]23Oc4cc(OC)cc(OC)c4[C@]2(O)[C@H](O)[C@H](C(=O)N(C)C)[C@H]3c2ccccc2)cc1 [ROCAGLAMIDE],100 µM (active)
4,O=C(O)c1cc(O)c2c(c1)[C@@H]([C@H]1c3cc(C(=O)O)cc(O)c3C(=O)c3c(O[C@@H]4O[C@H](CO)[C@@H](O)[C@H](O)[C@H]4O)cccc31)c1cccc(OC3O[C@H](CO)[C@@H](O)[C@H](O)[C@H]3O)c1C2=O (stereo partly specified),79.4 µM (active)
5,Cl.N[C@@H](CCC(=O)O)C(=O)O [GLUTAMIC ACID HYDROCHLORIDE],1.12 µM (active)
6,C#CC(=O)N(c1cc(OC)ccc1OC)C(C(=O)NC1CCCC1)c1cccs1 (stereo unspecified),112 µM (active)
